The structures appear in SMILES notation. Hit rate of the full screen: of about 2,300 compounds, about 1,200 (52%) were called active. Roughly 34% stayed inconclusive and do not appear here. So high a share suggests a set chosen from earlier hits. Some of the results follow. Values without a mark were called inactive. The call rests on the fitted dose curve; in most records, active means well fitted inhibition curve with a large enough effect; inconclusive means small, poorly fitted or top-dose-only effect, or effect the other way; inactive means no such curve, though single readings can be large or run the other way.
On the % scale 0 is the no-effect control and ±100 the full control effect; potency means the concentration at half of the fitted maximal effect.

The assay in a line: Confirmation screen for delayed death inhibitors of the malarial parasite plastid, 48 hour incubation. Further: nearly all actives have a fitted effect of over 65% in size. The conditions noted are these: P. falciparum-infected erythrocytes, luciferase growth; series mostly up to 28.7 µM; activity change, negative = inhibition: at the top concentration. The gist of the method:
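Single-generation (48 h, 37 C) exposure of integrated firefly luciferase-reporter P. falciparum in red cells, 0.1% parasitemia at 2% hematocrit, Albumax-supplemented RPMI. Falling luciferase signal marks parasite growth inhibition.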
As to `CCOC(=O)c1c(-c2cccc(C)c2)csc1NC(=O)c1c(-c2ccccc2)noc1C`, the Potency was 11.2 µM (active). Same read-out and setting: under `O=C(CC1Sc2ccccc2NC1=O)OCc1cc(=O)oc2cc(O)ccc12` (centres undefined) stands 11.2 µM (active). On to `Cc1cccc2c1NC(=O)/C2=C\C(=O)c1cccs1`, for which the “activity change, negative = inhibition” value is -3.23%.

With `Cn1ccc(=Nc2ccc(NC(=O)c3ccc(N=c4ccn(C)c5ccc([N+](=O)[O-])cc45)cc3)cc2)cc1`, the Potency was 0.199 µM (active). Regarding `COc1cc2cc(CN(CCc3ccccc3C)C(=S)NCCCN3CCOCC3)c(=O)[nH]c2cc1OC`, the Potency is 7.94 µM (active). Take `CCNc1ccc(Br)cc(C(=O)/C=C/c2c(Cl)cccc2Cl)c1=O`: the Potency is 10 µM (active). Still for that read-out and setting: then `N#Cc1c(SCC(=O)Nc2ccc(C(F)(F)F)cc2)sc2c(O)cc(=O)[nH]c12`, with 0.316 µM (active). On the same count and under the same terms, under `O=C(CSc1nnc(COc2ccccc2)n1-c1ccccc1)c1cccs1` stands 14.1 µM (active); under `COc1ccc(C)cc1N(CC(=O)Nc1ccc(S(=O)(=O)N2CCCC2)cc1)S(C)(=O)=O`, 15.8 µM (active). As to `COc1ccccc1Nc1nnc(SCc2cc(=O)n3ccsc3n2)s1`, the Potency is 12.6 µM (active).

`OC(c1cc(-c2ccc(Cl)cc2)nc2ccccc12)C1CCCCN1` (centres undefined): the Potency was 0.282 µM (active).

On to `O[C@@H](c1cc(C(F)(F)F)nc2c(C(F)(F)F)cccc12)[C@H]1CCCCN1`, for which the Potency is 0.178 µM (active). On to `C/C(=N\NC(=O)c1ccc(Cl)c(Cl)c1)c1ccc(Br)s1`, for which the Potency was 3.55 µM (active).

For `Cc1cc(Sc2nnc(/N=C/N(C)C)s2)c2ccccc2n1`, the Potency is 10 µM (active). Regarding `COc1ccc2nc3sc(C(=O)NCCN4CCc5ccccc5C4)cc3cc2c1`, the Potency is 8.91 µM (active).

For the molecule `CCC(=O)c1ccc(N2CCN(C(=O)c3cc([N+](=O)[O-])ccc3N3CCN(C)CC3)CC2)c(F)c1`, the Potency is 10 µM (active). The same measure, in the same setting: then `C=CCN(c1ccccc1)S(=O)(=O)c1cccc(C(=O)N2CC(C)CC(C)C2)c1` (centres undefined), with 14.1 µM (active); and `CS(=O)(=O)N1CCN(c2ccc(NC(=O)c3ccc([N+](=O)[O-])o3)cc2)CC1`, with 11.2 µM (active); and `Cc1ccc(NS(=O)(=O)c2ccc(-c3cnc(C4CC4)o3)cc2)c(C)c1`, with 5.01 µM (active).

Regarding `COCCn1c(=O)[nH]c2cc(C(=O)NCc3ccccc3)ccc2c1=O`, the “activity change, negative = inhibition” value is 2.77%. For `Cc1cc(OCC(=O)N2CCCC2)cc(C)c1Cl`, the “activity change, negative = inhibition” value was -29.2%. With `CCS(=O)(=O)c1nc(S(=O)(=O)c2ccc(C)cc2)c(N2CCC3(CC2)OCCO3)s1`, the Potency is 12.6 µM (active).

`CCN(CC)CCn1c2c(c(SCC(=O)Nc3nc4ccccc4s3)nc1=O)CCCC2`: the Potency was 7.08 µM (active).

Take `O=C1C2CCCN2C(c2ccccc2)N1c1nccs1` (centres undefined): the “activity change, negative = inhibition” value was -20.9%.

As for `O=C(NCc1ccc(F)cc1)C1CCN(S(=O)(=O)c2ccc(Br)s2)CC1`, the Potency is 12.6 µM (active).

Take `CCOc1ccccc1N(CC(=O)Nc1ccc(S(=O)(=O)N2CCCC2)cc1)S(C)(=O)=O`: the Potency is 12.6 µM (active).

Regarding `Cc1cc(=O)n2nc(N3CCC(C(=O)NCc4ccc(Cl)cc4)CC3)sc2n1`, the Potency is 12.6 µM (active).

With `COc1cccc(COC(=O)C2CC(=O)N(Cc3ccco3)C2)c1OC` (centres undefined), the “activity change, negative = inhibition” value was -19.1%. As to `O=C(Nc1ccncc1)c1ccc(Cl)c(S(=O)(=O)N2CCCC2)c1`, the Potency is 11.2 µM (active). The same measure, in the same setting: under `O=C(Nc1ccccc1)C1=C[C@@H](C2CCCCC2)C[C@@H](OCc2ccc(CO)cc2)O1` stands 11.2 µM (active); under `Cc1ccc(Nc2nc(NCc3ccco3)c3ccccc3n2)cc1`, 2 µM (active).

As for `Cc1onc(-c2ccccc2Cl)c1C(=O)N1CC(C)CC(C)C1` (centres undefined), the “activity change, negative = inhibition” value was -22.2%. With `CN(C)c1ccc(S(=O)(=O)N2CCCCC2)cc1NC(=O)C1=NN(c2ccccc2)C(=O)CC1`, the Potency is 8.91 µM (active). Turning to `C/C=C(\C)CN1CCc2cc(OC)c(OC)cc2C1`, the “activity change, negative = inhibition” value was -12.9%. Turning to `CCc1c(C)nc2nc(SCc3ccccc3Cl)[nH]n2c1=O`, the “activity change, negative = inhibition” value is -18.3%. For the molecule `Cc1ccc(NC(=O)C(=Cc2ccc(C(=O)O)cc2)C(=O)Nc2ccc(C)cc2C)c(C)c1`, the Potency is 10 µM (active). Turning to `CCc1ccc(N/C(SCc2cccc(F)c2)=C(/C#N)C(=O)NCc2ccco2)cc1`, the Potency was 10 µM (active). Turning to `Cc1ccc(-n2c(Cl)c(Cl)nc(Cl)c2=O)cc1`, the Potency is 12.6 µM (active).

As to `CCOC(=O)c1c(C)sc2c1N(C(=O)CCl)c1cc(Cl)ccc1S2`, the Potency is 3.98 µM (active). Same read-out and setting: under `O=C(N/N=C/C(Cl)=C\c1ccccc1)c1cccs1` stands 5.01 µM (active); under `Cc1cccc(NC(=O)[C@H](Cc2c[nH]c3ccccc23)NC(=O)[C@@H]2Cc3ccccc3CN2)c1`, 10 µM (active); under `Cc1ccc(-c2cc(NC(=O)CCl)n(-c3ccccc3)n2)cc1`, 10 µM (active). Turning to `S=c1[nH]nc(COc2ccccc2)n1/N=C/C(Cl)=C/c1ccccc1`, the Potency is 14.1 µM (active). Take `COc1ccc(/C=C/C(=O)c2ccc([N+](=O)[O-])o2)cc1OC`: the Potency is 11.2 µM (active). Turning to `N=C(N)c1ccc(/C=C/c2ccc(C(=N)N)cc2O)cc1`, the Potency was 0.708 µM (active).

Turning to `COc1ccc(CN(C(=O)/C=C/C(=O)c2ccc(OC)cc2O)C(C(=O)NC2CCCCC2)c2ccncc2)cc1` (centres undefined), the Potency is 7.94 µM (active). Still for that read-out and setting: then `CCCCN(CCCNC(=O)C1CCN(C(=O)c2cc3sccc3n2C)CC1)Cc1ccccc1`, with 5.62 µM (active). For the molecule `O=C(Nc1c2c(nn1-c1ccc([N+](=O)[O-])cc1)CS(=O)(=O)C2)c1cccs1`, the “activity change, negative = inhibition” value was -46%.

Regarding `COCCn1c(=NC(=O)/C=C/c2ccccc2)sc2cc(NC(C)=O)ccc21`, the Potency was 10 µM (active). For `Cc1c(C#N)c(NC(=O)CCl)n(Cc2cccs2)c1C`, the Potency is 3.98 µM (active).

For `CCOc1ccc(S(=O)(=O)N2CCCC(C(=O)NC3CC3)C2)cc1Cl` (centres undefined), the Potency was 12.6 µM (active). For the molecule `NC(=S)Nn1c(-c2ccccc2)nc2ccccc2c1=O`, the “activity change, negative = inhibition” value is 0.99%.

For `Cc1ccc(N2C(=O)N3[C@H](c4ccc(F)cc4)[C@@H]4C(=O)N(C5CCCCC5)C(=O)[C@@H]4[C@]3(Cc3ccccc3)C2=O)cc1`, the Potency is 5.62 µM (active). Still for that read-out and setting: then `CCCc1ccc(C(=O)NC(=O)c2ccccc2O)cc1`, with 0.501 µM (active).

`Cc1ccc(CN2CCC(CNS(=O)(=O)c3ccc(-c4ccc(=O)[nH]n4)s3)CC2)cc1`: the Potency was 5.01 µM (active). On the same count and under the same terms, under `CC(=O)/C(C#N)=C1\NC(=O)C(Cc2ccc(F)cc2)S1` (centres undefined) stands 10 µM (active); under `CN1c2ccccc2C(C)(C)C12CC(c1ccc(S(=O)(=O)N3CCCCC3)cc1)=NO2` (centres undefined), 5.62 µM (active). For `CCOC(=O)c1cc(-c2ccc(C)cc2)n(CCC(=O)NCCN(C)C)c1C`, the Potency was 11.2 µM (active). Turning to `CCOC(=O)c1ccc(N2N=C(C)/C(=C/C=C/c3ccco3)C2=O)cc1`, the Potency was 6.31 µM (active). Still for that read-out and setting: then `CCn1c(SCC(=O)Nc2ccc(C)cc2)nc2sc3c(c2c1=O)CCN(C)C3`, with 1.41 µM (active); and `COc1cc(/C=C2\CC(C(C)(C)C)C/C(=C\c3cc(OC)c(OC)c(OC)c3)C2=O)cc(OC)c1OC` (centres undefined), with 5.01 µM (active). For the molecule `CCOC(=O)Cn1c(S(=O)(=O)Cc2cccc(F)c2)nc(-c2ccccc2)c1-c1ccccc1`, the Potency was 11.2 µM (active). As for `Cc1ccnc(NCc2ccc(Cl)cc2)c1`, the “activity change, negative = inhibition” value was 18%. Regarding `Cc1c(Cc2ccccc2)c(=O)oc2cc(OC(C)C(=O)NCC3CCC(C(=O)O)CC3)c(Cl)cc12` (centres undefined), the Potency is 12.6 µM (active). With `Cc1ccc(NC(=O)COc2ccccc2C#N)cc1S(=O)(=O)N1CCCCCC1`, the Potency was 14.1 µM (active). Regarding `O=C(CCN1C(=O)/C(=C/c2ccccc2Cl)SC1=S)N1CCOCC1`, the Potency was 15.8 µM (active).

`COc1ccccc1-c1coc2cc(OC(=O)N3CCOCC3)ccc2c1=O`: the “activity change, negative = inhibition” value is 7.66%. Consider `Cc1nn(Cc2c(Cl)cccc2Cl)c(C)c1NC(=O)c1cc(C(C)C)on1`, for which the Potency is 12.6 µM (active). On to `Cc1cc(C)c2[nH]c(C(=O)N3CCC(n4nccc4NC(=O)C4CC4)CC3)c(C)c2c1`, for which the Potency was 12.6 µM (active). As to `CC1CCCN(c2ccc(F)cc2N)C1` (centres undefined), the Potency is 14.1 µM (active). The same measure, in the same setting: under `CC(C)C(=O)N1CCN(c2ccc(NC(=O)c3ccc([N+](=O)[O-])o3)cc2)CC1` stands 8.91 µM (active); under `CCCSCCCNC(=O)c1ccccc1NC(=O)C1=CSCCO1`, 12.6 µM (active); under `Cc1cccc(N2CCN(C3=NC(=O)C(Cc4ccccc4)S3)CC2)c1` (centres undefined), 1.78 µM (active). The same measure, in the same setting: under `O=C(NC1CCCC1)C(c1ccncc1)N(Cc1ccco1)C(=O)c1ccc(-c2ccccc2)[nH]1` (centres undefined) stands 11.2 µM (active); under `COc1ccc(-c2cc(-c3ccccc3)nc(SCC(=O)Nc3nccs3)c2C#N)cc1`, 2.24 µM (active); under `C=C1c2c(Cl)ccc(O)c2C(O)=C2C(=O)[C@]3(O)C(O)=C(C(N)=O)C(=O)[C@@H](N(C)C)[C@@H]3[C@@H](O)C12` (some centres undefined), 3.98 µM (active). The same measure, in the same setting: then `CC(CN1CCC(n2nccc2NC(=O)c2ccccc2Cl)CC1)c1ccccc1` (centres undefined), with 15.8 µM (active); and `CN(C)S(=O)(=O)c1cccc(NC(=O)CSc2cccc3cccnc23)c1`, with 11.2 µM (active); and `CCCSc1ccc(-c2nn(-c3ccccc3)cc2/C=C(/C#N)C(=O)NCCCOC)cc1`, with 5.62 µM (active).

`CCC1CN(C(=O)N2CCC(C(=O)NCc3cccc(OC)c3OC)CC2)c2cc(C)ccc2O1` (centres undefined): the Potency was 12.6 µM (active).

As to `O=C(NCCCn1ccnc1)C(=O)NCC1OCCN1S(=O)(=O)c1ccc(F)cc1` (centres undefined), the “activity change, negative = inhibition” value was -13.4%. Take `O=C(c1[nH]ncc1-c1cccc(Br)c1)C1CO1` (centres undefined): the Potency is 12.6 µM (active). As for `CC1=CC(C)(C)N2C(=O)C3(NCCc4c3[nH]c3ccccc43)c3cc(C)cc1c32` (centres undefined), the Potency was 14.1 µM (active). Turning to `COc1cccc(NC(C)C(=O)Nc2cc([N+](=O)[O-])ccc2Cl)c1` (centres undefined), the Potency is 3.16 µM (active). `Fc1cc2nc(-c3ccncc3)[nH]c2cc1F`: the Potency is 10 µM (active).

Regarding `COc1cccc(/C=N/NC(=O)c2nc(-c3ccccc3)cc(-c3ccccc3)n2)c1O`, the Potency was 6.31 µM (active). Same read-out and setting: under `CCOC(=O)N1CCN(C(=O)c2ccc3c(c2)N(Cc2cc(C)ccc2C)C(=O)c2ccccc2S3=O)CC1` (centres undefined) stands 4.47 µM (active); under `CCN(CC)S(=O)(=O)c1ccc(N2CCOCC2)c(NC(=O)C2CSC3(C)CCC(=O)N23)c1` (centres undefined), 14.1 µM (active); under `Nc1cc[n+](CC(=O)c2ccc3c(c2)OCCO3)cc1`, 7.08 µM (active).

As to `O=S(=O)(NCC(O)c1ccccc1)c1cc(Cl)sc1Cl` (centres undefined), the “activity change, negative = inhibition” value is 4.3%. `S=C(Nc1ccccc1Cl)N(Cc1ccccc1)Cc1cccnc1`: the Potency is 12.6 µM (active). Same read-out and setting: under `C=CCN(CC=C)C(=O)C1CCN(S(=O)(=O)c2ccc(N3CCCC3=O)cc2)CC1` stands 14.1 µM (active); under `Nc1ccc2nc(-c3ccc(-c4nc5ccc(N)cc5[nH]4)cc3)[nH]c2c1`, 7.08 µM (active).

As to `O=C1C2CCCN2C(c2ccccc2)N1c1ccc(Cl)cc1` (centres undefined), the “activity change, negative = inhibition” value is -19.3%.

Source of the values: PubChem BioAssay AID504850 (National Center for Advancing Translational Sciences (NCATS), 2011).
